Source: PubChem (several laboratories)
YopH PTP inh = YopH tyrosine phosphatase inhibitors, primary screen, biochemical, fluorescence Ex485/Em525; 140,000 tested, 0.16% active; AID 898, 2007; inhibition, % (no concentration beside the values); YopH tyrosine phosphatase [Yersinia enterocolitica]; in the data active = inhibition above about 50%
RmlCD inh 1536 = M. tuberculosis RmlC/RmlD coupled enzyme inhibitors, primary screen, biochemical, compound mixtures, 384-well, from 1536-well plates; RmlC+RmlD coupled enzyme assay, percent inhibition; primary screen in compound mixtures; 160,000 tested, 0.03% active; inhibition, % at 3.6 µM; dTDP-4-dehydrorhamnose reductase (Mycobacterium tuberculosis (strain ATCC 25618 / H37Rv)) …; in the data active = inhibition mostly above about 34%, no sharp cut-off
Target sequence (P9WH09 whole entry, looked up): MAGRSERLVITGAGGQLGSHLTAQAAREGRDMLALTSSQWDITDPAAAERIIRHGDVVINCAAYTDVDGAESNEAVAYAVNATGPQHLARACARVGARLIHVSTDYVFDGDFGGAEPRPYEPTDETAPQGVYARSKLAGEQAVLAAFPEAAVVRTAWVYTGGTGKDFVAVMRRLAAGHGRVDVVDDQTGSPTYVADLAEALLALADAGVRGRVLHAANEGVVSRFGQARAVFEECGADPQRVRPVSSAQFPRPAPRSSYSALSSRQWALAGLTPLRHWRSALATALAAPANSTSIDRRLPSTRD
Target sequence (P9WH11 whole entry, looked up): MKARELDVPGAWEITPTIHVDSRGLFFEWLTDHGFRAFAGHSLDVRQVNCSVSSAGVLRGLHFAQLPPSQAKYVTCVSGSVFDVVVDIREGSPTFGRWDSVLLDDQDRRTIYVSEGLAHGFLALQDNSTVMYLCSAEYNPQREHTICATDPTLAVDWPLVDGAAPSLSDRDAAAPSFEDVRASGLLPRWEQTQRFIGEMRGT
Starred values were filed as active, the others as inactive; x = no result given. The entries come from a sample that favours hits as a whole.

SMILES | YopH PTP inh | RmlCD inh 1536
C=CCn1c(-c2cc(OC)c(OC)c(OC)c2)n[nH]c1=S | 1.8 | 6.2
CC1=C(C)C(=O)C(CCCCC#CCCCC#CCO)=C(C)C1=O | 64.9* | x
COc1ccc(Cc2nnn(CC(=O)O)n2)cc1 | -6.7 | 11.7
Cc1ccc(S(=O)(=O)Nc2ccc(O)c(Sc3ncn[nH]3)c2)cc1 | x | -10.7
O=C1CCCC2=C1C1(O)C(=O)c3ccccc3C1(O)O2 (configuration not stated) | 98.8* | 10.2
Cc1ccc(S(=O)(=O)/N=C2/C=C(Sc3ncn[nH]3)C(=O)c3ccccc32)c(C)c1 | 101.2* | -12.7
CC(C)OC(=O)NC(c1ccccc1)C(Cl)(Cl)Cl (configuration not stated) | -6.1 | 8.4
C#CCn1c(=O)cc(C)c2ccccc21 | x | 2.8
O=C(NC(Cc1c[nH]c2ccccc12)c1nnc2n1CCCCC2)c1ccccc1 (configuration not stated) | -22.0 | -9.7
CCc1cccc(CC)c1N(COC)C(=O)Cn1cnc2ccccc21 | x | 7.0
CCNC(=O)c1cc2c(=O)n3cccc(C)c3nc2n(Cc2ccc(C)cc2)c1=N | -30.5 | 56.5*
O=C(NC(Cc1c[nH]c2ccccc12)c1nnc2n1CCCCC2)c1cccs1 (configuration not stated) | 55.4* | x
O=c1cc(-c2cccc3ccccc23)[nH][nH]1 | -29.4 | x
CN(Cc1ccccc1)C(=O)COc1ccc(Br)cc1Cl | x | -12.3
CCOc1ccc(S(=O)(=O)Nc2ccc(O)c(Sc3ncn[nH]3)c2)cc1 | -24.5 | 4.6
O=C1CCCCC1c1cccc2ccccc12 (configuration not stated) | -27.1 | 7.5
CC(C(=O)N1CCc2ccccc21)N1CCc2ccccc2C1 (configuration not stated) | -2.5 | x
Cc1c(NC(=O)CC(=O)Nc2c(C)n(C)n(-c3ccccc3)c2=O)c(=O)n(-c2ccccc2)n1C | -44.3 | 8.4
CC(C)N(C(=O)COc1ccc(Br)cc1Cl)C(C)C | 52.4* | 30.3
Cc1ccccc1Nc1cc2ccccc2c(=O)[nH]1 | 101.2* | -9.7
Cc1nc2ccccc2c(=O)n1NC(=O)c1c(O)c2c(n(CC(C)C)c1=O)CCCC2 | 83.6* | 43.7
CCCNc1nc2c(c(=O)[nH]c(=O)n2C)n1Cc1ccc(F)cc1 | 60.1* | x
CC(C)(C)C(=O)[C@@H]1[C@@H]2C(=O)N(Cc3ccccc3)C(=O)[C@@H]2[C@H]2c3ccccc3C=CN12 | 8.8 | 28.9
Cc1ccc(S(=O)(=O)/N=C2/C=C(Sc3ncn[nH]3)C(=O)c3ccccc32)cc1 | 99.6* | x
CC1CCN(CCC(=O)N2CCCc3c2c(=O)oc2ccc(O)cc32)CC1 | 61.2* | -5.5
SMILES | YopH PTP inh | RmlCD inh 1536
CCC(C)N1Cc2ccccc2C1=N (configuration not stated) | 2.9 | 2.0
CCN(CC)S(=O)(=O)c1cccc(-c2nnc(SCC(=O)NC3CCCC3)n2N)c1 | -16.5 | -13.4
O=C(CN1CCCC1)N1CCCc2c1c(=O)oc1ccc(OCc3ccccc3)cc21 | -37.4 | -7.6
COC(=O)CCC(=O)Nc1ccc(NC(=O)CCC(=O)OC)cc1 | -45.6 | x
CNS(=O)(=O)c1cccc(C(=O)OCC(=O)N2c3ccccc3CC2C)c1 (configuration not stated) | -3.0 | x
CCn1nnc(-c2ccccc2NC(=O)c2cc(OC)cc(OC)c2)n1 | -39.4 | 3.1
CC(=O)[C@@H]1[C@@H]2C(=O)N(c3ccc(F)c(Cl)c3)C(=O)[C@@H]2C2c3ccccc3C=CN21 (some centres not stated) | 70.6* | x
Cc1ccc(-c2cn3nc(C)c(C)nc3n2)cc1 | -17.6 | x
CCCn1c2c(c(O)c(C(=O)Nc3nc4ccccc4s3)c1=O)CCCC2 | x | 1.4
Cc1ccc(S(=O)(=O)NC(CC(C)C)C(=O)Oc2ccc3c4c(c(=O)oc3c2)CCC4)cc1 (configuration not stated) | -18.9 | 7.0
CC[C@@H](NS(=O)(=O)c1ccc(C)cc1)C(=O)Oc1ccc2c3c(c(=O)oc2c1)CCC3 | 1.7 | 45.5*
COCCCNC(=O)C1CCCN(C(=O)Nc2ccc(OC)cc2)C1 (configuration not stated) | 53.3* | x
CCN(CC)C(=O)C1=C(C)NC(=S)NC1c1cccs1 (configuration not stated) | x | 3.0
O=C(Nc1ccccc1F)c1ccc2nc(N3C(=O)CCC3=O)sc2c1 | -27.3 | 73.0
O=C(Nc1cccc(S(=O)(=O)NC2=NCCCCC2)c1)c1cc(-c2ccncc2)nc2ccccc12 | x | 8.2
CC(C)c1ccc(S(=O)(=O)/N=C2/C=C(Sc3ncn[nH]3)C(=O)c3ccccc32)cc1 | 100.6* | -14.6
CC(C(=O)N1CCCc2c1c(=O)oc1ccc(O)cc21)N1CCc2ccccc2C1 (configuration not stated) | 52.5* | 8.0
COC1=C(OC)C(=O)C(CCCCCCCCCCO)=C(C)C1=O | x | -0.9
O=C(c1ccco1)[C@@H]1[C@@H]2C(=O)N(c3ccc(F)cc3)C(=O)[C@@H]2C2c3ccccc3C=CN21 (some centres not stated) | 73.7* | 7.8
COc1ccccc1-c1c(C)nn2c(N3CCN(c4ccccc4OC)CC3)cc(C)nc12 | 1.6 | 12.3
CCc1ccc(-c2cn3nc(-c4ccccc4)cnc3n2)cc1 | x | 70.3*
CC(C)CC(C(=O)Oc1ccc2c3c(c(=O)oc2c1)CCC3)N1C(=O)c2ccccc2C1=O (configuration not stated) | -7.7 | 54.5*
CC(=O)[C@@H]1[C@@H]2C(=O)N(C3CCCCC3)C(=O)[C@@H]2C2c3ccccc3C=CN21 (some centres not stated) | 6.4 | 2.5
CCOC(=O)c1sc(Nc2ccccc2)nc1C | -18.8 | x
Cc1nc(CCNC(=O)Cc2ccccc2)cs1 | -27.5 | x
SMILES | YopH PTP inh | RmlCD inh 1536
CCSC1=N/C(=C\c2ccccc2)C(=O)N1 | -6.4 | -15.2
COc1ccc(NC(=S)Nc2cccc([N+](=O)[O-])c2)cc1 | -25.3 | x
CC(C)(C)c1cc(OC(=O)c2ccccc2F)ccc1O | x | -0.3
Cc1cc(C(=O)OCC(=O)NC2CCS(=O)(=O)C2)c(C)n1-c1ccccc1 (configuration not stated) | -58.4 | x
c1ccc2c(c1)COC(CN1CCCCC1)OC2 | x | -1.2
COc1ccc(/C=N/NC(=O)C(C)n2cnc3ccccc3c2=O)cc1OC (configuration not stated) | 67.2* | x
CCCOc1ccc2oc(=O)c3c(c2c1)CCCN3C(=O)CN1CCCC(C(=O)OCC)C1 (configuration not stated) | -8.7 | 19.2
CC(=O)[C@H]1[C@@H]2C(=O)N(c3cccc(Cl)c3)C(=O)[C@@H]2[C@H]2c3ccccc3C=CN21 | 67.0* | -5.7
O=C1c2ccccc2C(=O)C12OC2c1cccc2ccccc12 (configuration not stated) | 98.6* | 3.8
CC(C)(C)c1cc(OC(=O)c2ccncc2)ccc1O | 56.8* | x
Cc1ccc(C)c(S(=O)(=O)Nc2ccc(O)c(Sc3ncn[nH]3)c2)c1 | x | -3.2
CCn1nc(C)c(C(=O)Nc2cc(Oc3cc(C)cc(C)c3)cc([N+](=O)[O-])c2)c1C | -21.6 | -2.0
CCCCn1c(O)c(C=NCCN2CCCCC2)c(=O)[nH]c1=O | -43.9 | 0.8
COC(=O)c1ccc(NC(=O)COC(=O)c2nc3nccc(C)n3n2)cc1 | x | 2.7
CC(=O)Nc1ccc(S(=O)(=O)N(CC(=O)Nc2cc(C)on2)Cc2ccc(F)cc2)cc1 | x | 13.8
CCNc1nc2c(c(=O)[nH]c(=O)n2C)n1Cc1ccc(F)cc1 | -13.7 | -8.3
